The list is not random: actives were taken first. Their share in the collection is about 12%.
BAZ2B block: BAZ2B (human) inhibition. Q9UIF8. AlphaScreen BAZ2B-H3K14Ac peptide displacement. Potency, µM (highest dose often 114 µM), inactives show top-dose activity change, negative = inhibition, usual class: inhibitors. hit rate 4.4% among 360,000. AID 504333; note: % is set by controls: 0 for no effect and ±100 for the full control effect; nearly all actives have a fitted effect of over 60% in size
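Complex of BAZ2B and biotin-H3K14Ac (50 nM apiece) forms over 30 min at RT, then faces library compounds up to 110 uM for another 30 min; AlphaScreen beads added, 20 min dark incubation, luminescence read.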
G9a block: G9a (human) methyltransferase inhibition | Q96KQ7 | G9a H3K9 monomethylation, AlphaScreen, 2 h | Potency, µM (doses to about 102 µM), for the others: top-dose activity, negative = inhibition, actives largely listed as inhibitors | hit rate 8.8% among 350,000 | AID 504332; note: % is set by controls: 0 for no effect and ±100 for the full control effect; nearly all actives have a fitted effect of over 75% in size
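Methyltransferase reactions run at room temperature for 2 h (20 nM enzyme, 500 nM biotin-H3K9 peptide, 20 uM SAM) after a 15 min compound preincubation; product detected by AlphaScreen beads and anti-H3K9me1 antibody.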
Sfp inh: inhibitors of Bacillus subtilis Sfp phosphopantetheinyl transferase | Q9F4F7 | Biochemical Sfp PPTase activity, qHTS | Potency, µM, for inactives: largest response in the series, negative = inhibition, usual class: inhibitors | hit rate 3.5% among 310,000;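 note: the enzyme is Sfp with the accession as filed and its product quenches rhodamine fluorescence; 0% = enzyme reaction without inhibitor and -100% = no enzyme wells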
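Compounds were incubated with enzyme (final 15 nM) for 15 min at room temperature before substrate addition started the reaction. Fluorescence at 525 nm excitation, 598 nm emission was recorded immediately and after 30 minutes.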
L3MBTL1 block: L3MBTL1 (human) inhibition; AlphaScreen L3MBTL1–H3K9me1 peptide binding; Potency, µM (top dose mostly 57.1 µM), without a hit: at the top dose activity, negative = inhibition, most hits filed as inhibitors; hit rate 0.66% among 230,000; note: % is set by controls: 0 for no effect and ±100 for the full control effect; nearly all actives have a fitted effect of over 60% in size
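L3MBTL1 (50 nM) pre-complexed 30 min with biotinylated H3(1-15)K9me1 peptide (75 nM), then compounds added for 30 min at room temperature; AlphaScreen streptavidin donor/nickel chelate acceptor beads (10 ug/mL final) read after 30 min dark incubation.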
JMJD2A Tudor inh: inhibitors of human JMJD2A Tudor domain; hit rate 4.4% among 390,000; Potency, µM (series often up to 114 µM), for inactives: at the highest dose activity change, negative = inhibition, usual class: inhibitors; AID 504339; AlphaScreen JMJD2A-Tudor / H3K4me3 peptide binding; note: % is set by controls: 0 for no effect and ±100 for the full control effect; nearly all actives have a fitted effect of over 50% in size
HP1b binding inh: inhibitors of HP1-beta chromodomain binding to methylated histone tails; AID 540317; AlphaScreen HP1-beta / biotin-H3K9me3 peptide binding; hit rate 0.56% among 390,000; Potency, µM (highest dose often 114 µM), for the others: at the highest dose activity change, negative = inhibition, most hits filed as inhibitors; P83916; note: nearly all actives have a fitted effect of over 70% in size
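Compound inhibition of the preformed complex between 50 nM HP1-beta and 50 nM biotinylated H3K9me3 peptide was read by AlphaScreen. Buffer was PBS pH 7.4 with 0.01% Tween-20. Incubations ran 30 min at room temperature, with 10 ug/mL donor/acceptor beads.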
Active calls of the source: *; u = inconclusive; x = no result given; [ ] = remark or other dose. Calls come from the whole dose curve; as a rule, active = well fitted curve in the direction sought with a large enough effect; inconclusive = small, poorly fitted or top-dose-only effect, or another doubt; inactive = no such curve, though single readings can be large; an effect the other way counts as inactive or inconclusive. Potency is the fitted concentration of half-maximal effect.

SMILES	BAZ2B block	G9a block	Sfp inh	L3MBTL1 block	JMJD2A Tudor inh	HP1b binding inh
COc1ccc(C(=O)NC(=S)Nc2cc(C)ccn2)cc1[N+](=O)[O-]	-31%	2.8µM*	-9%	5%	-13%	37%
O=C(CS(=O)(=O)c1cccc2nsnc12)NCc1ccc(Cl)cc1	-6%	18%[59 µM]	x	x	-19%	16%[57 µM]
CCc1ccccc1Nc1nc2ccccc2c2nncn12	9%	25%[59 µM]	x	x	9%	58%
COc1cc(/C=C/c2ccc(O)cc2)cc(OC)c1	-34%	2%[59 µM]	56µM*	x	-29%	-17%
O=C(NNS(=O)(=O)c1ccc(F)cc1)c1cccc(O)c1	8%	x	0%	0%	25µM*	12%
COc1ccc(Cl)cc1C(=O)C1CCCN(Cc2cnc(N3CCOCC3)s2)C1 (stereo unspecified)	-31%	-25%	-12%	-28%	14µM*	u
COC(=O)c1ccccc1NC(=O)Cn1c(=O)n(CCCC(=O)NCc2ccccc2OC)c(=O)c2ccccc21	2%	2%[59 µM]	x	x	14%	26%
CCN(CC)c1ccc(NC(=O)c2ccc(Br)o2)c(C)c1	40µM*	u	-6%	-18%	56µM*	u
Nn1nnc2ccccc21	3%	41%[59 µM]	15%	x	-17%	48%
Cc1ccc2nc(-c3ccccn3)c(NC3CCCC3)n2c1	-9%	-43%	5%	-2%	45µM*	u
CN(Cc1cc(=O)n2ccsc2n1)Cc1nc2ccccc2c(=O)[nH]1	x	u	4.5µM*	2%	-15%	40%
CCCCNc1c2c3c(cccc3n(C)c1=O)C(=O)c1ccccc1-2	26%	88%[59 µM]	-12%	94%	40%	66%
Cc1ccc2cc(C#N)c(N3CCCN(C(=O)C4CCCO4)CC3)nc2c1C (stereo unspecified)	1%	-5%[59 µM]	-11%	8%	24%	82%
C/C(CC(=O)Nc1ccc(C)c(Cl)c1)=N\NC(=O)c1cccc(O)c1	-16%	x	-1%	-4%	-8%	41%
Cc1cc2c(cc1S(=O)(=O)N1CCN(c3cccc(C)c3C)CC1)OCC(=O)N2	15%	x	-6%	-3%	-8%	23%
C=CCOC(=O)C1=C(C)NC(SCC(=O)Nc2ccccc2)=C(C#N)C1c1ccco1 (stereo unspecified)	5%	u	4%	71%	-8%	29%
COc1cc(C(=O)N2CCN(C3CCCCC3)CC2)cc(OC)c1OC	u	x	-18%	15%	56µM*	u
Cc1c(C=O)c2ccccn2c1C(=O)c1cccs1	-26%	50µM*	u	2%	-1%	33%
Cc1ccc(C2CC(c3ccco3)n3ncnc3N2)cc1 (stereo unspecified)	1%	u	u	-4%	-28%	40%
COc1cc(OC)c(-n2cc(-c3ccc(OC)c(OC)c3)[nH]c2=S)cc1Cl	-24%	32µM*	-12%	x	u	-7%
CC(OC(=O)c1cc(O)c2ccccc2c1O)C(=O)Nc1ccc(C(N)=O)cc1 (stereo unspecified)	u	7.1µM*	x	-22%	u	u
CCC(=O)Oc1ccc(-c2cnc3ccccc3n2)cc1	18%	-48%[59 µM]	-18%	11%	5%	21%
COC(=O)c1ccccc1NC(=O)c1ncoc1-c1ccco1	-6%	-1%[59 µM]	x	x	-18%	-13%

Screens as filed in PubChem BioAssay.
